Only some compounds are listed: those with a hit (about 2.1% of all), similar ones and a draw of the others.
EBV LMP1 NFkB: EBV LMP1-driven NF-kappaB luciferase reporter inhibitors, primary screen, cell-based, luminescence, single point | LMP1-induced NF-kappaB luciferase reporter cells | inhibition, % at 12.5 µM | actives 0.69% (n = 350,000); in the data active means inhibition above about 41%;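 further: 0% = neutral control wells and 100% = reference inhibitor control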
MITF TRPM1 inh: inhibitors of MITF-dependent TRPM1 promoter reporter, primary screen, cell-based, SK-MEL-5, single point, luciferase; inhibition, % at 12.5 µM; actives 0.83% (n = 330,000); SK-MEL-5 TRPM1 promoter luciferase, 24 h;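 active means mean inhibition across replicates of 60% or more, whatever share of single replicates reaches that level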
PAX8 reporter: inhibitors of PAX8-driven TPO luciferase reporter, primary screen, RMG-I cells, single concentration; SteadyGlo, 24 h; actives 1.2% (n = 360,000); inhibition, % at 12.6 µM;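 active means mean replicate inhibition at least 60% with every replicate also reaching 60%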;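 further: luciferase light reporting Pax8 driven TPO promoter activity; plate controls were median of neutral control wells for no effect and mitoxantrone controls for full effect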
Shn3 3UTR inh: reduction of Shn3 3'UTR firefly luciferase signal, primary screen, Schnurri-3 inhibitor project, cell-based, Clone20 osteoblasts, set 2; Clone20 osteoblast Shn3 3'UTR firefly luciferase, 24 h; inhibition, % at 12.5 µM; actives 0.52% (n = 360,000); AID 588674, 2011;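 active means mean inhibition of at least 75% with every replicate also reaching 75%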;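 further: 0% = median of neutral control wells and 100% = pilot-screen positive control compound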
aSyn UTR inh: MLPCN primary screen, SNCA 5' untranslated region. inhibition, % (tested at 7.5 µM). actives 0.82% (n = 300,000). AID 1813, 2009. alpha-synuclein 5'UTR reporter, inhibitor activity; in the data active means inhibition above about 60%;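 further: H4 neuroglioblastoma cells stably carrying SNCA 5'UTR luciferase fusion; 0% = DMSO wells and 100% = positive control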
An asterisk follows results filed as active; ? = inconclusive; . = no result given; ! = not active in a repeat.

SMILES | EBV LMP1 NFkB | MITF TRPM1 inh | PAX8 reporter | Shn3 3UTR inh | aSyn UTR inh
C[C@@H]1CN([C@H](C)CO)C(=O)c2cc(NC(=O)Nc3ccc(C(F)(F)F)cc3)ccc2O[C@@H](C)CCCCO[C@H]1CN(C)C(=O)Nc1ccc(F)cc1 | . | . | 84* | . | .
COc1ccccc1S(=O)(=O)N(C)C[C@@H]1Oc2cc(C#CCC3CCCC3)ccc2S(=O)(=O)N([C@@H](C)CO)C[C@H]1C | . | . | 73* | . | .
Cc1ccc(-c2cc(C(=O)OC3CCOC3=O)c3ccccc3n2)c(C)c1 (configuration not stated) | 4 | 4 | 7 | 30 | 18
Cc1nnc(N/N=C/c2ccccc2F)n1N | -1 | -6 | 20 | -12 | -25
O=[N+]([O-])c1ccc(/C=[N+](\[O-])[C@@H]2CCCC[C@@H]2/[N+]([O-])=C/c2ccc([N+](=O)[O-])o2)o1 | -25 | 84* | 2 | 78 | -50
COc1cccc(CC(=O)Nc2nc3c(s2)C(=O)CC(C)(C)C3)c1 | 4 | 6 | 99* | -2 | -20
O=C(NNC(=O)c1ccc([N+](=O)[O-])o1)c1ccccc1 | 0 | 28 | . | 4 | -34
CCCCN(CCCC)NC(=O)c1ccccc1 | -4 | 4 | 1 | 42 | 6
NC(=O)c1oc2ccccc2c1NC(=O)c1ccc([N+](=O)[O-])o1 | 4 | 83* | 74* | 58 | 100*
CC1CCN(CCC(=O)Nc2ccc3c(c2)OCCO3)CC1 | . | . | . | . | -20
COCCCC/C(=N\OCCN)c1ccc(C(F)(F)F)cc1 | 68*! | -22 | -1 | -3 | -12
COc1ccc(Sc2ccccc2CN(C)C)cc1OC | -15 | 1 | . | 11 | -10
O=c1c2ccccc2cnn1-c1nc2ccccc2[nH]1 | 85* | 93* | 114* | 88* | 98*
Cn1nnnc1SCC(=O)Nc1nc(-c2ccc(F)c(F)c2)cs1 | 5 | -12 | -33 | -9 | 2
COCCn1c(C)cc(C2=NNC(=NC3CC3)SC2)c1C | 84* | 102* | 102* | 91* | 112*
c1ccc2ncc(-n3ccnc3)cc2c1 | . | . | -12 | 7 | .
COc1ccc(C)cc1Nc1nc(N)c2cc(OC)c(OC)cc2n1 | 12 | 74* | . | 0 | -37
Cc1ccccc1N=C1C(=O)Nc2ccccc21 | 1 | -6 | -18 | -6 | .
Cc1cc(C)nc(/N=C(\N)Nc2ccc(-c3ccccc3)cc2)n1 | 16 | -3 | 22 | 92* | -32
O=C(Oc1c(-c2ccccc2Cl)oc2ccccc2c1=O)c1ccc(Cl)cc1 | -21 | -6 | 68* | -16 | -8
COc1ccc(CCNc2cc(C)nc3c(-c4ccccc4OC)cnn23)cc1OC | 11 | 5 | 6 | 5 | 1
C[C@@H]1CN([C@H](C)CO)C(=O)CCCn2nncc2CO[C@H]1CN(C)Cc1ccc(Oc2ccccc2)cc1 | 8 | . | 116*! | 7 | .
Cc1ccc(C#CC[N+]2(CC#Cc3ccc(C)cc3)CCCCC2)cc1 | 14 | 70* | 69* | 76 | 19
Cc1ccc(C(=O)NC(=S)Nc2ccccc2N2CCOCC2)cc1C | 10 | 0 | . | 10 | 12
CCOC(=O)c1c(C)[nH]c(C(=O)OCC(=O)Nc2cc(Cl)ccc2OC)c1C | -1 | 11 | . | 21 | -6
SMILES | EBV LMP1 NFkB | MITF TRPM1 inh | PAX8 reporter | Shn3 3UTR inh | aSyn UTR inh
COc1cccc(CNS(=O)(=O)c2cccc(S(=O)(=O)N3CCOCC3)c2)c1 | -3 | -13 | . | -21 | -13
Cc1ccc(-n2c(=O)c3ccc(C(=O)NCc4ccco4)cc3n(Cc3ccccc3C#N)c2=O)cc1 | -1 | 6 | 76* | 9 | 19
C/C(CC1(O)/C(=N/O)CCc2nonc21)=N\O (configuration not stated) | 25 | 0 | 14 | 28 | -10
Cn1c(=O)[nH]c(=O)c2c1nc(Br)n2Cc1cccc(Br)c1 | 15 | 14 | 73* | -2 | -70
CC(=O)c1sc2c(c1OC(=O)c1ccc(Cl)cc1Cl)c(=O)n(-c1ccccc1)c(=S)n2-c1ccccc1 | -4 | 63* | -15 | -9 | 101*
CCCc1c(C(=O)Nc2ccc(C(F)(F)F)cc2)cnn1-c1ccccc1 | 62* | 16 | 39 | 8 | 12
Cc1noc(C)c1S(=O)(=O)Nc1ccc2c(c1)C(=O)N([C@@H](C)CO)C[C@H](C)[C@H](CN(C)Cc1ccc(C(F)(F)F)cc1)OCCCC[C@H](C)O2 | . | . | 58 | . | .
CCOc1cc(/C=C2\COc3ccccc3C2=O)cc(Br)c1OCC(=O)N(C)C | 11 | 89* | 10 | 75 | -121
c1ccc(C2=NNC(=NC3CC3)SC2)cc1 | 48* | 51 | . | -2 | ?
COc1ccc(-c2cccc(-c3cc(=O)oc4cc(OC)cc(OC)c34)c2)cc1 | -14 | 67* | 58 | 10 | .
COc1ccc(Cc2n[nH]c(=S)n2-c2ccc3c(c2)OCCO3)cc1 | -5 | . | -5 | 51 | 15
Cc1cc(NC(=O)c2cccc(S(=O)(=O)N3c4ccccc4CC3C)c2)no1 (configuration not stated) | -4 | -1 | 25 | 24 | 33
Cc1nnc(NC(=O)c2ccc(S(=O)(=O)N3CCOCC3)cc2)s1 | 0 | 0 | -7 | 6 | 4
C#CC[N+]1(CC#Cc2ccccc2)CCCCC1 | 0 | 0 | 0 | 11 | 8
COc1cccc(-c2ccc3c(c2)[C@H]2[C@H](CCN2S(=O)(=O)c2ccccc2OC)[C@@H](CO)N3C)c1 | . | . | 92* | . | .
CCCCn1c(N)c(N(CC)C(=O)CSCc2ccc(C)cc2)c(=O)[nH]c1=O | -2 | 2 | 6 | -14 | 2
O=C(Nc1ccc(N2CCOCC2)c(Cl)c1)c1ccc([N+](=O)[O-])o1 | -73 | ? | 71* | 81 | -56
Cc1ccc(CNC(=O)Cc2ccc(-c3ccccc3)cc2)cc1 | 3 | 33 | . | 18 | 73*
O=C1c2ccccc2-c2nnc(-c3ccc(F)cc3)cc21 | 11 | 6 | -121 | -26 | 22
COC(=O)Nc1ccc(S(=O)(=O)N2CCCc3cccc(O)c32)cc1 | -4 | . | 24 | 17 | -12
